Laboratory results as given in PMC5540273 (PLoS ONE, 2017).

Assays:
Conditions in all cases: concentration: 1 μM, replicates: in singlicate; n = 1
[1] = test system: T1, RSK4(Kin.Dom.1-N-terminal)
T1 construct: gene RPS6KA6

[2] = test system: T2, RSK4(Kin.Dom.2-C-terminal)
T2 construct: gene RPS6KA6

[3] = test system: S6K1
[4] = test system: SBK1
[5] = test system: SGK2
[6] = test system: SGK3
[7] = test system: SGK
[8] = test system: SIK2
[9] = test system: SIK
[10] = test system: SLK
[11] = test system: T3, SNARK
T3 construct: gene NUAK2

[12] = test system: SNRK
[13] = test system: SRC
[14] = test system: SRMS
[15] = test system: SRPK1
[16] = test system: SRPK2
[17] = test system: SRPK3
[18] = test system: STK16
[19] = test system: STK33
[20] = test system: STK35
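Note: KINOMEscan kinase panel screen.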

SMILES | %Inh [1] [%] | %Inh [2] [%] | %Inh [3] [%] | %Inh [4] [%] | %Inh [5] [%] | %Inh [6] [%] | %Inh [7] [%] | %Inh [8] [%] | %Inh [9] [%] | %Inh [10] [%] | %Inh [11] [%] | %Inh [12] [%] | %Inh [13] [%] | %Inh [14] [%] | %Inh [15] [%] | %Inh [16] [%] | %Inh [17] [%] | %Inh [18] [%] | %Inh [19] [%] | %Inh [20] [%]
CNC(=O)c1ccccc1Nc1nc(Nc2ccc(N3CCOCC3)cc2)ncc1Cl.Cl [GSK1576028] | 99.3 | 38 | 97 | 90.5 | 50 | 87 | 97.1 | 92.4 | 99 | 99.5 | 99.2 | 0 | 100 | 67 | 98.1 | 35 | 78 | 99.2 | 98.6 | 50
COC(=O)Nc1nc2ccc(Oc3ccc(NC(=O)Nc4cc(C(F)(F)F)ccc4F)cc3)cc2n1C.Cl [GW692089] | 0 | 0 | 1 | 4 | 0 | 20 | 8 | 0 | 1 | 49 | 17 | 0 | 0 | 0 | 26 | 57 | 5 | 0 | 30 | 0
Cc1ccc(C)c(NC(=O)NC2CCN(c3ccnc(Nc4ccc(F)cc4)n3)C2)c1 (centres unmarked) [GSK1379720] | 0 | 6 | 8 | 1 | 2 | 0 | 0 | 0 | 0 | 0 | 0 | 0 | 0 | 0 | 24 | 49 | 0 | 0 | 0 | 0
Oc1cc(Nc2ccnc3cc(I)ccc23)ccc1F [GW552771] | 7 | 87 | 35 | 8 | 2 | 1 | 19 | 57 | 29 | 16 | 0 | 0 | 67 | 0 | 21 | 0 | 9 | 0 | 0 | 5
Cn1cc(-c2ccc3c(c2)CCN3C(=O)Cc2cccc(Cl)c2)c2c(N)ncnc21 [GSK2606590] | 0 | 19 | 0 | 9 | 0 | 0 | 0 | 0 | 10 | 67 | 18 | 0 | 21 | 0 | 0 | 0 | 11 | 11 | 0 | 0
CCn1c(-c2nonc2N)nc2c(C#CC(C)(C)O)ncc(OCCCCN)c21.O=C(O)C(F)(F)F.O=C(O)C(F)(F)F [GSK507274] | 2 | 7 | 1 | 44 | 12 | 2 | 0 | 5 | 2 | 1 | 94.7 | 19 | 0 | 0 | 0 | 42 | 18 | 0 | 0 | 0
CCn1c(-c2nonc2N)nc2c(C#CC(C)(C)O)nc(OC[C@H](N)c3ccccc3)cc21 [GSK943949] | 0 | 0 | 4 | 0 | 18 | 0 | 6 | 0 | 2 | 6 | 92.8 | 0 | 1 | 4 | 41 | 0 | 24 | 9 | 0 | 0
C[C@@H](Oc1cc(-n2cnc3cc(-c4ccnc(NCCS(C)(=O)=O)c4)ccc32)sc1C(N)=O)c1ccccc1Cl [GSK907232] | 20 | 14 | 0 | 1 | 13 | 0 | 4 | 50 | 20 | 99 | 95.4 | 0 | 48 | 0 | 84 | 0 | 82 | 27 | 0 | 15
Cl.c1ccc(-c2ccc3c(Nc4ccc5[nH]ncc5c4)ccnc3c2)nc1 [GW440137] | 0 | 0 | 0 | 0 | 0 | 21 | 58 | 0 | 0 | 31 | 20 | 0 | 33 | 0 | 31 | 0 | 0 | 30 | 0 | 0
CCc1ccc(-c2ccc3c(c2)-c2c(cnn2C)S(=O)(=O)N3C)cc1 | 0 | 0 | 4 | 0 | 0 | 0 | 0 | 4 | 6 | 0 | 8 | 0 | 0 | 0 | 0 | 0 | 18 | 0 | 0 | 2
O=C(NC1CCN(c2ccnc(Nc3ccc(F)cc3)n2)C1)c1cc2ccccc2s1 (centres unmarked) [GSK1379716] | 0 | 24 | 0 | 24 | 0 | 0 | 14 | 6 | 11 | 32 | 0 | 0 | 1 | 0 | 31 | 37 | 4 | 15 | 0 | 6
Cn1cc(-c2[nH]c3cc(NC(=O)[C@H](N)C4CCCCC4)cc4c3c2C=NNC4=O)cn1 | 86 | 35 | 76 | 96.2 | 83 | 99.1 | 95.7 | 95.2 | 90.8 | 14 | 97.9 | 1 | 98.3 | 75 | 99 | 77 | 82 | 66 | 37 | 53
c1ccc(Oc2ccc(Nc3ccnc4cc(-c5ccc(CNCCN6CCOCC6)o5)ccc34)cc2)nc1 [GW567145] | 0 | 0 | 0 | 8 | 0 | 0 | 17 | 78 | 96.4 | 8 | 6 | 0 | 22 | 87 | 0 | 58 | 0 | 2 | 21 | 48
CSc1cccc2c(-c3ccncn3)c(-c3ccc(F)cc3)nn12 [GW514786] | 0 | 90 | 0 | 2 | 15 | 0 | 1 | 2 | 2 | 22 | 0 | 0 | 1 | 0 | 0 | 0 | 100 | 3 | 0 | 0
c1ccc(-c2cnc3nccnn23)cc1 [AH20685] | 0 | 0 | 10 | 5 | 0 | 0 | 0 | 0 | 0 | 11 | 0 | 0 | 0 | 0 | 20 | 0 | 0 | 0 | 0 | 0
CC(=O)Nc1nc2cnc(Nc3cc(NC(=O)c4cccc(C5(C#N)CC5)c4Cl)ccc3C)nc2s1 | 0 | 18 | 14 | 0 | 0 | 0 | 0 | 6 | 29 | 23 | 0 | 0 | 45 | 0 | 39 | 5 | 0 | 11 | 0 | 0
Cl.c1ccc(-c2ccc3c(Nc4ccc5[nH]ccc5c4)ccnc3c2)nc1 [GW440138] | 0 | 34 | 0 | 0 | 0 | 6 | 0 | 0 | 0 | 84 | 4 | 0 | 60 | 0 | 38 | 22 | 0 | 0 | 0 | 0
CCCCc1nn2ncccc2c1-c1ccnc(Nc2ccc(N3CCN(C)CC3)cc2)n1 [GW684941] | 0 | 82 | 0 | 30 | 0 | 0 | 24 | 84 | 83 | 69 | 90.2 | 0 | 98.8 | 0 | 63 | 6 | 26 | 86 | 39 | 0
Cc1occc1-c1ncc(OC[C@@H](N)Cc2c[nH]c3ccccc23)cc1-c1ccc2[nH]nc(C)c2c1.O=C(O)C(F)(F)F [GSK682037] | 61 | 0 | 56 | 19 | 0 | 20 | 0 | 65 | 54 | 95.2 | 60 | 0 | 65 | 0 | 54 | 0 | 70 | 0 | 86 | 69
